Results filed as inconclusive are left out. Activity calls are given as the source filed them. Calls follow the shape of the dose curve; as a rule, active = well fitted activation curve with a large enough effect; inconclusive = small, poorly fitted or top-dose-only effect; inactive = flat fitted curve, though single readings scatter.
Experiment: Primary redox qHTS assay for identification of artifact compounds. (AID 1845223);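 also: 0% = DMSO and 100% = reference compound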
Details: Amplex Red/HRP redox cycling with DTT, fluorescence; series mostly up to 53.8 µM; redox activity (% of DA3003): at the top concentration
Procedure, shortened: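 Redox-cycling detection via DTT (250 uM final) oxidation coupled to Amplex Red (25 uM)/HRP (250 mU/mL) in HBSS. 15 min preincubation plus 30 min after DTT, room temperature. Ex/Em 525/598 nm; 4-parameter Hill fit against DMSO and 10 uM DA3003.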

SMILES | redox activity (% of DA3003)
CC(=O)OC1CC2(C)C(CCC(C)C23Cc2c(O)cc4c(c2O3)CNC4=O)C(C)(C)C1O (stereo unspecified) | 7.34% [at 25.6 µM] (inactive)
CCC1OC(=O)C(C)CC(C)C(=O)/C(C)=C/C(C)C(=O)/C=C/C1(C)O (stereo unspecified) | -0.882% (inactive)
C=C(C)[C@H]1CC[C@]2(C(=O)O)CC[C@]3(C)C(CCC4[C@@]5(C)CCC(=O)C(C)(C)C5CC[C@]43C)C12 (stereo partly specified) | 11.6% [at 25.6 µM] (inactive)
Cn1nccc1-c1ccccc1Oc1ccc(S(=O)(=O)Nc2nccs2)cc1C#N | 14.9% (inactive)
C=C1C[C@H](O)[C@@H](O)[C@@]2(C)C1[C@@H](O)[C@H]1OC(=O)C3[C@@H](C)[C@@H](O)[C@H](O)C2[C@]31C (stereo partly specified) | -17.2% (inactive)
C=C1C2(C)CC3C4(C)C=CC(=O)OC(C)(C)C4CCC3(C)C1(C(=O)OC)C(=O)C(C)(O)C2=O (stereo unspecified) | 19.9% [at 25.6 µM] (inactive)
COC(O)(CC(C)C)C1Oc2cc(C)[nH]c(=O)c2O1 (stereo unspecified) | -17.4% (inactive)
O=C1C(Cl)=C(N2CCOCC2)C(=O)N1c1ccc(Cl)c(Cl)c1 | 3.15% [at 25.6 µM] (inactive)
NC(=O)c1ccc(F)c2c1C[C@@H](N(C1CCC1)C1CCC1)CO2 | 1.18% (inactive)
CC1CCC2(C(=O)O)CCC3(C)C(=CCC4C5(C)CCC(O)C(C)(C(=O)O)C5CCC43C)C2C1(C)O (stereo unspecified) | 12.9% [at 25.6 µM] (inactive)
Cc1onc(-c2ccccc2Cl)c1C(=O)N(C)c1ccc(Cl)cc1 | 3.18% (inactive)
COc1ccc(C2COc3cc(O)ccc3C2)c(O)c1OC (stereo unspecified) | -4.22% (inactive)
CC(C)CC(=O)NCCn1cc(C(=O)O)c(=O)cc1C(O)c1ccccc1 (stereo unspecified) | 20.2% (inactive)
C=C1C(=O)O[C@@H]2CC(C)=C([C@@H](C)CCCOC(C)=O)[C@@H](O)[C@H]12 | -3.69% (inactive)
COc1cc(C2Oc3c(OC)cc(CCCO)cc3C2CO)ccc1O (stereo unspecified) | 14.1% (inactive)
CCC/C=C1\OC(=O)C2=C1CCC(O)C2O (stereo unspecified) | 9.76% (inactive)
COC(=O)C1(C)CCCC2(C)c3ccc(C(C)C)cc3C(O)C(O)C12 (stereo unspecified) | 10.8% (inactive)
COC(=O)[C@]1(C)CCC[C@@]2(C)[C@@H]3CC[C@@H]4C[C@@]3(CC[C@@H]21)C[C@H]4C(=O)O | -4.65% (inactive)

SMILES | redox activity (% of DA3003)
C=C1CC[C@@H]2C(C)(C)CCC[C@@]2(C)[C@@H]1CC/C(=C/C(=O)OC)COC(C)=O | -7.07% (inactive)
CC1(C)OC(=O)C=C[C@@]2(C)C1CC(=O)[C@]1(C)C2CC[C@@]2(C)[C@H](c3ccoc3)OC(=O)[C@H]3O[C@]321 (stereo partly specified) | 8.49% [at 25.6 µM] (inactive)
CC1(C)CC[C@]2(C(=O)O)CC[C@]3(C)C(=CCC4[C@@]5(C)CC[C@H](O[C@H]6O[C@H](C(=O)O)[C@@H](O)[C@H](O[C@@H]7O[C@H](CO)[C@H](O)[C@H](O)[C@H]7O)[C@H]6O)C(C)(C)C5CC[C@]43C)[C@@H]2C1 (stereo partly specified) | 8.43% [at 11.5 µM] (inactive)
CC1OC(O[C@H]2CC[C@@]3(C)C(CC[C@]4(C)C3CC=C3C5CC(C)(C)CC[C@]5(C(=O)OC5OC(CO)C(OC6OCC(OC7OCC(O)C(O)C7O)C(O)C6O)C(O)C5O)CC[C@]34C)C2(C)C)C(O)C(O)C1OC1OC(CO)C(O)C(OC2OC(CO)C(O)C(O)C2O)C1O (stereo partly specified) | 2.88% [at 11.5 µM] (inactive)
CC(C)C1(O)C=C2C(=O)CC3C(C)(C(=O)O)CCCC3(C)C2CC1 (stereo unspecified) | -15% (inactive)
CCc1cccc2c3c([nH]c12)[C@@](CC)(CC(=O)O)OCC3 | -0.73% (inactive)
C[C@@H]1O[C@@H](OC[C@H]2O[C@@H](OCc3ccccc3)[C@H](O)[C@@H](O)[C@@H]2O)[C@H](O)[C@H](O)[C@H]1O | -16.1% [at 25.6 µM] (inactive)
O=C(O)[C@H]1Cc2ccccc2CN1 | -3.86% [at 6.41 µM] (inactive)
C/C(CO)=C1/CCC23COC(C2)C(O)(C(=O)O)CCC13 (stereo unspecified) | -9.45% (inactive)
COc1ccc(-n2c(SCC#N)nc3sc4c(c3c2=O)CCCC4)cc1 | -9.67% (inactive)
Cc1cc(C)c2nc(-c3ccccn3)cc(C(=O)Nc3ccc(S(=O)(=O)Nc4onc(C)c4C)cc3)c2c1 | 16.5% (inactive)
NC(=O)NCCCC(NC(=O)Cc1ccccc1)C(=O)O (stereo unspecified) | -8.49% (inactive)
CC1=COC(OC2OC(CO)C(O)C(O)C2O)C2C(CO)CC(OC(=O)/C=C/c3ccc(O)cc3)C12 (stereo unspecified) | 4.11% [at 25.6 µM] (inactive)
CC1=C2CC(=O)C(C)CC/C=C(\C)CC2(O)OC1=O (stereo unspecified) | -6.55% (inactive)
COC1OC(=O)C2=C1C1(C)CCCC(C)(C)C1CC2O (stereo unspecified) | -2.69% (inactive)
C=C1C(OC(C)=O)CCC2(C)CC3(O)OC(=O)C(C)=C3CC12 (stereo unspecified) | -11.4% (inactive)
C=C1C(O)C(OC(=O)c2ccccc2)C2C(C)(C(=O)O)CCCC2(C)C1CC/C(C)=C\CO (stereo unspecified) | 10% [at 25.6 µM] (inactive)
CC1OC(OC2C(OC3C(O[C@H]4CC[C@@]5(C)C(CC[C@]6(C)C5CC=C5C7CC(C)(C)CC(O)[C@]7(C)CC[C@]56C)C4(C)C)OC(C(=O)O)C(O)C3O)OCC(O)C2O)C(O)C(O)C1O (stereo partly specified) | 9.66% [at 11.5 µM] (inactive)
